Test results as given in the supplement of paper PMC13380429.

Each compound was assayed on Vero E6 infected with SARS-CoV-2 (assay: inhibition of SARS-CoV-2 cytopathic effect; higher = more antiviral protection, active = above 15). Settings: 833.33 nM; 48 h.

Question: For O=C(O)COc1ccc(/C=C2\SC(=O)NC2=O)cc1, which “inhibition of SARS-CoV-2 cytopathic effect” value (“inhibition” for short) is on record?
Answer: 4.16% (inactive)

Question: Which “inhibition” value does the source give for O=S(=O)(c1cccc2cnccc12)N1CCCNCC1 [fasudil] here?
Answer: -2.42% (inactive)

Question: For Cc1ccc(C(=O)c2cc(O)c(O)c([N+](=O)[O-])c2)cc1 [tolcapone], which “inhibition” value is on record?
Answer: 0.66% (inactive)

Question: Which “inhibition” value does the source give for CN(C)[C@@H]1C(O)=C(C(N)=O)C(=O)[C@@]2(O)C(O)=C3C(=O)c4c(O)cccc4[C@@](C)(O)[C@H]3[C@H](O)[C@@H]12 [oxytetracycline] here?
Answer: -0.96% (inactive)

Question: How did the “inhibition” value turn out when O=C(O)C[CH2][Ge](=[O])[O][Ge](=[O])[CH2]CC(=O)O [propagermanium] was run?
Answer: -0.73% (inactive)

Question: C[C@H]1CCC/C=C/[C@@H]2C[C@H](O)C[C@H]2[C@H](O)/C=C/C(=O)O1 [brefeldin-A] was tested. Which “inhibition” value did it give?
Answer: -3.55% (inactive)

Question: For COc1ccccc1Oc1c(NS(=O)(=O)c2ccc(C(C)(C)C)cc2)nc(-c2ncccn2)nc1OCCO [bosentan], which “inhibition” value is on record?
Answer: -3.3% (inactive)

Question: How did the “inhibition” value turn out when CN1CCN(c2ccc3[nH]c(-c4ccc5[nH]c(-c6ccc(O)cc6)nc5c4)nc3c2)CC1 [pibenzimol] was run?
Answer: 2.62% (inactive)

Question: How did the “inhibition” value turn out when CC(C)c1ccc(CC(=O)N2CCC[C@@H](c3cccc(OC(C)(C)C(=O)O)c3)C2)cc1 was run?
Answer: 1.87% (inactive)

Question: How did the “inhibition” value turn out when N#Cc1ccc(N2N=C3c4ccc(C(=O)O)cc4CC[C@@H]3[C@@H]2C2CCCC2)cc1Cl was run?
Answer: 4.59% (inactive)

Question: How did the “inhibition” value turn out when O=S(=O)(NCC1CC1)c1ccc(Nc2nccc(N3CCCc4cc(O)ccc43)n2)cc1 [pyrintegrin] was run?
Answer: 14.1% (inactive)

Question: How did the “inhibition” value turn out when CS(=O)(=O)CCNCc1nc(-c2ccc3ncnc(Nc4ccc(OCc5cccc(F)c5)c(Cl)c4)c3c2)cs1 was run?
Answer: -4.71% (inactive)

Question: For CCN(CCO)CCCC(C)Nc1ccnc2cc(Cl)ccc12 (centres undefined) [hydroxychloroquine], which “inhibition” value is on record?
Answer: 0% (inactive)

Question: How did the “inhibition” value turn out when Cc1cc(Nc2ncc(Cl)c(Nc3ccccc3S(=O)(=O)C(C)C)n2)c(OC(C)C)cc1C1CCNCC1 [ceritinib] was run?
Answer: -2.36% (inactive)

Question: For CNC[C@H](O)c1cccc(O)c1 [phenylephrine], which “inhibition” value is on record?
Answer: 0.14% (inactive)

Question: How did the “inhibition” value turn out when NCCCCCC(O)(P(=O)(O)O)P(=O)(O)O [neridronic-acid] was run?
Answer: 2.29% (inactive)

Question: How did the “inhibition” value turn out when CC(C)OC(=O)[C@H](C)N[P@](=O)(CO[C@H](C)Cn1cnc2c(N)ncnc21)Oc1ccccc1 [tenofovir-alafenamide] was run?
Answer: -2.51% (inactive)

Question: Which “inhibition” value does the source give for c1ccc2c(c1)sc1ccccc12 [dibenzothiophene] here?
Answer: 0.07% (inactive)

Question: For CC(C)Nc1nc2cc(Cl)c(Cl)cc2n1[C@H]1O[C@@H](CO)[C@H](O)[C@@H]1O [maribavir], which “inhibition” value is on record?
Answer: -0.76% (inactive)

Question: For Cc1cc(-c2cc(O)ccc2Cl)cc2nnc(Nc3ccc(OCCN4CCCC4)cc3)nc12, which “inhibition” value is on record?
Answer: -1.25% (inactive)

Question: For CCn1c(=O)c(-c2ccc(Cl)cc2Cl)cc2cnc(Nc3ccc(N4CCNCC4)c(F)c3)nc21, which “inhibition” value is on record?
Answer: -6.85% (inactive)

Question: Which “inhibition” value does the source give for CC=C1C(=O)C[C@H]2[C@@H]3CCC4=CC(=O)CC[C@]4(C)[C@H]3CC[C@]12C here?
Answer: -0.96% (inactive)

Question: For COc1cc(Nc2nc3ccccc3nc2NS(=O)(=O)c2ccc(NC(=O)c3ccc(C)c(OC)c3)cc2)cc(OC)c1, which “inhibition” value is on record?
Answer: -1.67% (inactive)

Question: C[C@]12C[C@H](O)[C@H]3[C@@H](CCC4=CC(=O)CC[C@@]43C)[C@@H]1CC[C@@H]2C(=O)CO [corticosterone] was tested. Which “inhibition” value did it give?
Answer: -0.38% (inactive)

Question: Which “inhibition” value does the source give for O=[N+]([O-])O[C@H]1CO[C@H]2[C@@H]1OC[C@H]2O[N+](=O)[O-] [isosorbide-dinitrate] here?
Answer: 1.87% (inactive)

Question: Cc1noc2c1-c1ccccc1C(c1ccc(Cl)cc1)=N[C@H]2CC(N)=O was tested. Which “inhibition” value did it give?
Answer: 0.14% (inactive)

Question: How did the “inhibition” value turn out when CCN1CCN(Cc2ccc(Nc3ncc(F)c(-c4cc(F)c5nc(C)n(C(C)C)c5c4)n3)nc2)CC1 [abemaciclib] was run?
Answer: 11.9% (inactive)

Question: For NS(=O)(=O)c1ccc(-n2nc(C(F)(F)F)cc2-c2ccc(Cl)cc2)cc1, which “inhibition” value is on record?
Answer: -0.43% (inactive)

Question: Which “inhibition” value does the source give for COC(=O)C1=C(C)N(C)C(C)=C(C(=O)OC)C1c1ccc(C(F)(F)F)cc1 here?
Answer: 2.1% (inactive)

Question: Cn1cnc2c(NCc3ccccc3)nc(NCCO)nc21 [olomoucine] was tested. Which “inhibition” value did it give?
Answer: -0.46% (inactive)

Question: How did the “inhibition” value turn out when CCN(CC)CCNc1ccc(CO)c2sc3ccccc3c(=O)c12 [hycanthone] was run?
Answer: -2.51% (inactive)

Question: With C[C@H](Cc1cc2c(c(C(N)=O)c1)N(CCCO)CC2)NCCOc1ccccc1OCC(F)(F)F [silodosin] as the compound, how does the “inhibition” value read?
Answer: 2.24% (inactive)

Question: With OC[C@@H](O)[C@@H](O)[C@@H](O)CO [ribitol] as the compound, how does the “inhibition” value read?
Answer: 3.1% (inactive)

Question: With Oc1cc2c(cc1O)CN(C(=S)NCCc1ccc(Cl)cc1)CCC2 [capsazepine] as the compound, how does the “inhibition” value read?
Answer: -0.65% (inactive)

Question: With Cc1cc(C)c(S(=O)(=O)n2cc(C)cc2C)c(C)c1 as the compound, how does the “inhibition” value read?
Answer: 0.3% (inactive)

Question: Which “inhibition” value does the source give for COc1ccc(-c2ccc3c(N4CCOC[C@@H]4C)nc(N4CCOC[C@@H]4C)nc3n2)cc1CO here?
Answer: -4.35% (inactive)

Question: How did the “inhibition” value turn out when C=C1c2cccc(O)c2C(=O)C2=C(O)[C@]3(O)C(=O)C(C(N)=O)=C(O)[C@@H](N(C)C)[C@@H]3[C@@H](O)[C@H]12 [methacycline] was run?
Answer: 0.36% (inactive)

Question: Which “inhibition” value does the source give for Cc1cc(-c2cc(OC(=O)c3ccccc3)ccc2Cl)cc2nnc(Nc3ccc(OCCN4CCCC4)cc3)nc12 here?
Answer: 1.14% (inactive)

Question: How did the “inhibition” value turn out when CO[C@@H]1COCC[C@@H]1N[C@@H]1CC[C@@](C(=O)N2CCc3ncc(C(F)(F)F)cc3C2)(C(C)C)C1 was run?
Answer: -0.05% (inactive)
